From PubChem BioAssay (NCI)
Compounds without any hit were thinned out: in the full panel of roughly 79,000, 15% have a hit. Cut-off read from the data, not from the text of the source: active = growth inhibition above about 70%; inactive = the rest.

How the values were obtained:
[1] = NCI Yeast Anticancer Drug Screen. Data for the rad50 strain (AID 155);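 note: 0% = growth of vehicle-only cultures of the same strain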; settings: S. cerevisiae rad50 strain growth inhibition; at 50.0 µM; stronger effect = higher value
Method in brief: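 DNA repair mutant yeast, compound exposure, growth read-out; inhibition is taken relative to vehicle.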

[2] = NCI Yeast Anticancer Drug Screen. Data for the mec2-1 strain (AID 157); settings: S. cerevisiae mec2-1 strain, at 50.0 µM, stronger effect = higher value
Method in brief: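 mec2-1 yeast strain, carrying an alteration in DNA damage repair or cell cycle control, was exposed to compounds; growth inhibition was measured relative to vehicle-treated controls.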

[3] = NCI Yeast Anticancer Drug Screen. Data for the sgs1 mgt1 strain (AID 161);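 note: 0% = growth of cultures given vehicle only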; settings: S. cerevisiae sgs1 mgt1 strain, at 50.0 µM, stronger effect = higher value
Method in brief: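 Yeast cells carrying a defined DNA-repair defect were exposed to test compounds. Growth inhibition was measured relative to vehicle-treated controls.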

[4] = NCI Yeast Anticancer Drug Screen. Data for the cln2 rad14 strain (AID 165);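 note: 0% = growth equal to vehicle treated cultures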; settings: S. cerevisiae cln2 rad14 strain, at 50.0 µM, stronger effect = higher value
Method in brief: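 Yeast carrying cln2 and rad14 alterations (cell cycle control and DNA damage repair) were exposed to compounds. Growth inhibition was measured against vehicle-treated controls.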

[5] = NCI Yeast Anticancer Drug Screen. Data for the bub3 strain (AID 167); settings: S. cerevisiae bub3 mutant strain, at 50.0 µM, stronger effect = higher value
Method in brief: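 In this screen, a yeast mutant lacking normal mitotic checkpoint function is challenged with compound. Relative growth versus vehicle gives the inhibition value.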

[6] = NCI Yeast Anticancer Drug Screen. Data for the mlh1 rad18 strain (AID 175); settings: S. cerevisiae mlh1 rad18 strain growth inhibition; at 50.0 µM; stronger effect = higher value
Method in brief: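 Growth inhibition of the yeast strain was measured after compound exposure and expressed relative to vehicle-treated controls. The strain carries defined defects in DNA damage repair.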

Measured: growth inhibition

CC[N+](CC)=c1ccc2nc3c(cc(Nc4ccccc4)c4ccccc43)oc-2c1.[Cl][Zn][Cl]
inactive: [1] 18.4% | [2] 1.4% | [3] 22.2% | [4] 20.9% | [5] -0.55% | [6] 15.4%

O=[N+]([O-])c1ccc2nc(-c3ccccc3[N+](=O)[O-])[nH]c2c1
inactive: [1] 0.2% | [2] 0.85% | [3] 2.5% | [4] -49.5% | [5] -7.35% | [6] -5.15%

CC(C)NC(=O)C1C2CCC(C2)C1C(=O)NC(C)C (centres undefined)
inactive: [1] 3.55% | [2] -1% | [3] 2.35% | [4] -28.4% | [5] -0.3% | [6] -7.25%

O=C(Nc1ccccc1[N+](=O)[O-])OCCOc1ccccc1
inactive: [1] 1.65% | [2] 21.2% | [3] 6.8% | [4] -7.2% | [5] 30.8% | [6] -9.85%

CC(=O)Nc1ccc(C(=O)N2N=C(C)/C(=C/c3cccc([N+](=O)[O-])c3)C2=O)cc1
inactive: [1] -9.8% | [2] -17.6% | [3] -47.5% | [4] 2.55% | [5] -21.9% | [6] -32.2%

CCN(CC)CCCC(C)Nc1ccnc2c(Cl)cccc12 (centres undefined)
inactive: [1] 15.7% | [2] 14.3% | [3] 22.4% | [4] 22.6% | [5] 5.2% | [6] 2.4%

COc1ccc(O)c(C(=O)O)c1
inactive: [1] -20.2% | [2] -12.3% | [3] -7.55% | [4] 12.6% | [5] -3.35% | [6] 2.15%

O=S(=O)(Nc1cccc(C2=NCCN2)c1)c1cccc2c(S(=O)(=O)Nc3cccc(C4=NCCN4)c3)cccc12
inactive: [1] -9.6% | [2] -25.9% | [3] -30.1% | [4] -19% | [5] -12.2% | [6] -22.1%

Cn1c(-c2ccccc2)c/c(=N\NS(C)(=O)=O)c2cc(S(=O)(=O)O)ccc21
inactive: [1] -7.1% | [2] -27.7% | [3] -0.25% | [4] -3% | [5] 11.2% | [6] 10.2%

COc1ccc(C2=C/C(=C/c3cccs3)C(=O)O2)cc1
inactive: [1] -14.2% | [2] 1.45% | [3] -0.15% | [4] -36.9% | [5] 3.75% | [6] 0.15%

CC(=O)NC(c1ccc(Cl)cc1)(c1ccc(Cl)cc1)C(Cl)(Cl)Cl
inactive: [1] -18.6% | [2] -35% | [3] -7.4% | [4] 8.5% | [5] 10.4% | [6] -3.25%

C=C(C)COc1c(C)c(C)c(OCC(C)C)c(C)c1C
inactive: [1] -4.35% | [2] 9.75% | [3] -0.75% | [4] -8.75% | [5] 3.2% | [6] -10.9%

CC1=NNC(c2ccco2)C1 (centres undefined)
inactive: [1] 10.2% | [2] 5.6% | [3] 12.8% | [4] 18.1% | [5] 11.9% | [6] 5.7%

COc1ccc(Cc2nnc(SC)n2-c2ccc(F)cc2)cc1OC
inactive: [1] 8.7% | [2] -8.25% | [3] 21% | [4] 6.15% | [5] 25.2% | [6] 16.6%

C(/C=C\c1ccccc1)=Nc1ccccc1
inactive: [1] 8% | [2] -11.8% | [3] -4.55% | [4] 9.35% | [5] 0.2% | [6] 17.1%

Cc1ccc(N2C(=O)/C(=C/c3ccc(N(CCC#N)CCC#N)cc3)N=C2COc2ccc(Cl)cc2Cl)cc1
inactive: [1] -0.2% | [2] -26.9% | [3] -7.25% | [4] -17.8% | [5] -36.1% | [6] -25.9%

Cc1cc2nc3[nH]c(=O)c4c(n3c2cc1C)CCC4
inactive: [1] 0% | [2] -6.8% | [3] 0.2% | [4] -8.95% | [5] 8.45% | [6] -15.2%

CC(C)c1cccc(C(C)C)c1NC(=O)OC1CCCCC1C (centres undefined)
inactive: [1] -21.1% | [2] -17.6% | [3] 7% | [4] -1.95% | [5] -4.65% | [6] -6.4%

S=C1SCN(C(c2ccccc2)c2ccccc2)CN1C(c1ccccc1)c1ccccc1
inactive: [1] 12.2% | [2] 22.2% | [3] 9.4% | [4] -20.1% | [5] -4.75% | [6] 28.2%

CCN(CC)c1ccc(/C=N\NC(=O)CCCC(=O)N/N=C/c2ccc(N(CC)CC)cc2)cc1
inactive: [1] -27.6% | [2] 2.65% | [3] -22.9% | [4] -21.9% | [5] 5% | [6] -30.4%

Cc1cccc(C)c1NC(=O)Nc1cccc(O)c1
inactive: [1] -1.4% | [2] 34.8% | [3] 13.5% | [4] -4.4% | [5] 37.6% | [6] 26.4%

CCN(CC)Cc1cc(N=Nc2cccc3ccccc23)c2ccccc2c1O
inactive: [1] 31.6% | [2] 11.4% | [3] 30.1% | [4] 24.9% | [5] -3.15% | [6] 35.7%

CC(=O)OC1CCC2(C)C(=CC=C3C4CCC(=O)NC4(C)CCC32)C1 (centres undefined)
inactive: [1] 19.5% | [2] 0.25% | [3] 21.4% | [4] 11.1% | [5] -3.6% | [6] 2.35%

CC(C)[C@@H]1C=C(c2ccccc2)c2ccccc2C1C(C#N)(C#N)C(C)C (some centres undefined)
inactive: [1] -30.2% | [2] -33.5% | [3] -10.3% | [4] -8.4% | [5] -12.9% | [6] -14.1%

CN(CCO)CC(O)Cn1cnc2ncnc(N)c21 (centres undefined)
inactive: [1] 21.2% | [2] 12% | [3] 28.7% | [4] 13.4% | [5] 7% | [6] 33.5%

C=CCNC(=S)/N=C\C(C(=O)OCC)=C(/O)C(=O)OCC
inactive: [1] -18.6% | [2] -18.4% | [3] -16.6% | [4] -21.7% | [5] -8.85% | [6] -29.8%

CN(C)C(=O)CCOc1cccc2ccccc12
inactive: [1] 16.6% | [2] -3.1% | [3] -16% | [4] -69.5% | [5] -20.8% | [6] 1%

O=C(O)c1ccc(O)cn1
inactive: [1] -4.8% | [2] -7.05% | [3] 2.55% | [4] 6.7% | [5] 3.3% | [6] 2.55%

NC(CC1C(=O)Nc2ccccc21)C(=O)O (centres undefined)
inactive: [1] -32.5% | [2] -14.9% | [3] -11.3% | [4] -60.6% | [5] -0.8% | [6] -8.9%

CSc1cc2c(cc1[N+](=O)[O-])C(=O)c1ccccc1-2
inactive: [1] -1.85% | [2] 5.75% | [3] 0.8% | [4] 0.6% | [5] 4.05% | [6] 5.6%

CCOC(=O)c1cc2c(nc1N)C(=O)CCCC2
inactive: [1] -34.5% | [2] -59.1% | [3] -48.3% | [4] -23.9% | [5] -24.6% | [6] -31.6%

Nn1c(=S)[nH]nc(/C=C/c2ccc3c(c2)OCO3)c1=O
inactive: [1] 38.9% | [2] 20.1% | [3] 3.8% | [4] -19.1% | [5] 6.35% | [6] 15.6%

COc1ccc(/C(C)=N/NC(=O)c2ccncc2)c(OC)c1
inactive: [1] -7.85% | [2] -20.6% | [3] -29.2% | [4] -29.4% | [5] -42.6% | [6] -33.1%

COc1cc(NCCN2CCOCC2)c([N+](=O)[O-])cc1OC
inactive: [1] 22.3% | [2] 12.1% | [3] 8.25% | [4] 2.6% | [5] -0.65% | [6] 8.15%

O=C(O)CNC(=O)C(=O)c1c[nH]c2ccc([N+](=O)[O-])cc12
inactive: [1] -6.5% | [2] -27.8% | [3] 1.05% | [4] -7.8% | [5] -2.1% | [6] 0.2%

COC(=O)c1cc(C)nc(Cl)c1C(=O)O
inactive: [1] 1.55% | [2] 4.95% | [3] -2.2% | [4] 0% | [5] -2.05% | [6] -5.9%

O=[N+]([O-])c1cnc(N(CCO)CCO)s1
inactive: [1] 30.4% | [2] -25.4% | [3] 0.1% | [4] 37.8% | [5] -11.5% | [6] 16.4%

O=C(O)c1cc(=O)[nH]c(SCc2ccccc2)n1
inactive: [1] -9.7% | [2] -20.1% | [3] -28.5% | [4] -30.2% | [5] -20.8% | [6] -5.35%

[Cl-].[Nd+3].[O-]/N=C(\c1ccccc1)c1ccccn1.[O-]/N=C(\c1ccccc1)c1ccccn1.[O-]/N=C(\c1ccccc1)c1ccccn1
inactive: [1] 50.1% | [2] 35.4% | [3] 42.6% | [4] 25.2% | [5] 47% | [6] 58%
